According to PubChem BioAssay:
Values joined by “and” are separate entries in the source; they are usually repeats but may differ in a detail not shown here. Equal values may be shown once. Active and inactive are the calls of the source. Cut-off read from the data, not from the text of the source, unless noted: active = parasite load remaining mostly below about 12% (no sharp cut-off); inactive = mostly above about 10%.

Assays:
[1] = P. berghei load reduction in hepatocytes – cell-based, HepG2, luciferase luminescence, HepG2 viability, primary screen (AID 624349);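 note: 100% = mean of DMSO negative control wells on the same plate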; conditions: P. berghei liver stage in HepG2, luciferase luminescence, concentration not given here; parasite load remaining: stronger effect = lower value; viability: measured here: HepG2 viability without parasites
[2] = viability loss with induced miR-34 in A549 – imaging, A549 dox-inducible miR-34, nuclei and caspase counts, primary screen (AID 1347080;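 active = compounds whose cell count with miR-34 switched on is under 0.7 times the count with it off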); conditions: A549 miR-34 inducible, Hoechst nuclei count, 48 h
[3] = chitosan synthesis blockers in C. neoformans – flow cytometry, Cibacron Brilliant Red staining (AID 1347148; call rule not given here;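 note: compound exposure lasted three days at 37 degrees C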); conditions: Cryptococcus neoformans chitosan, stronger effect = lower value; at 10 µM unless noted
[4] = stronger effect = lower value, cell number ratio, induced over uninduced
[5] = measured here: relative caspase fold change +Dox/-Dox
[6] = measured here: total cells with miR-34 induction, stronger effect = lower value
[7] = measured here: total cells without miR-34 induction

Structure (SMILES)	parasite load remaining [1]	viability [1]	fold change [2, 4]	fold change [2, 5]	cell count [2, 6]	cell count [2, 7]	fold fluorescence [3]
CCOC(=O)Oc1c(OC)cc(C(=O)O[C@@H]2C[C@@H]3CN4CCc5c([nH]c6cc(OC)ccc56)[C@H]4C[C@@H]3[C@H](C(=O)OC)[C@H]2OC)cc1OC	-14.9% (active)	98.5%	0.795 (inactive)	2.41	6440	8100	
COc1ccc(CCN(C)CCC[C@@](C#N)(c2ccc(OC)c(OC)c2)C(C)C)cc1OC							7.65 [at 110 µM] (inactive)
CC(C)[C@@H](O)CC[C@H](C)[C@@H]1CC[C@@H]2[C@H]3CC=C4C[C@H](O)CC[C@@]4(C)[C@@H]3CC[C@]21C							4.41 [at 124.2 µM] (inactive)
CCCCC[C@@H](O)/C=C/[C@H]1[C@H](C/C=C\CCCC(=O)O)[C@H](O)C[C@H]1O							4.85 (inactive)
CN(C)c1ccc(O)c2c1CC1CC3[C@@H](N(C)C)C(=O)C(C(N)=O)=C(O)[C@]3(O)C(=O)C1=C2O (some centres undefined)	53.7% (inactive)	42.6%	0.679 (active)	1.3	3880	5720	
CC12CCC3c4ccc(OC(=O)c5ccccc5)cc4CCC3C1CCC2O (centres undefined)	35.5% (inactive)	95.7%	0.833 (inactive)	2.66	9690	11600	
C[C@@H](/C=C/c1cccc(Oc2ccc(F)cc2)c1)N(O)C(N)=O							6.07 [at 158.1 µM] (inactive)
CCC(C)[C@H]1O[C@]2(CC[C@@H]1C)C[C@@H]1C[C@@H](C/C=C(\C)[C@@H](OC3C[C@H](OC)C(O[C@H]4C[C@H](OC)[C@@H](O)[C@H](C)O4)[C@H](C)O3)[C@@H](C)/C=C/C=C3\CO[C@@H]4[C@H](O)C(C)=C[C@@H](C(=O)O1)[C@]34O)O2 (some centres undefined)	54.4% (inactive)	90.4%	1.04 (inactive)	1.61	4770	4580	
Nc1ncnc2c1ncn2[C@@H]1CCCO1							2.55 [at 243.6 µM] (inactive)
C=C[C@@H]1CN2CCC1C[C@H]2[C@H](O)c1ccnc2ccc(OC)cc12 (some centres undefined)							3.61 [at 154.1 µM] (inactive)
O=C(O)CCC/C=C\C[C@H]1[C@H](/C=C/[C@H](O)COc2cccc(Cl)c2)[C@@H](O)C[C@H]1O							4.34 (inactive)
CC1OC(O[C@H]2/C=C/C=C/C=C/C=C/C=C/C=C/C=C/[C@H](C)[C@@H](O)[C@@H](C)[C@H](C)OC(=O)CC(O)CC(O)CCC(O)C(O)CC(O)CC3(O)C[C@H](O)C(C(=O)O)C(C2)O3)C(O)[C@H](N)C1O (some centres undefined)	85.7% (inactive) and 73.7% (inactive)	73.8% and 92.4%	0.94 (inactive)	0.836	10800	11500	
CC[C@H]1OC(=O)[C@H](C)[C@@H](OC2C[C@@](C)(OC)[C@@H](O)[C@H](C)O2)[C@H](C)[C@@H](O[C@@H]2O[C@H](C)C[C@H](N(C)C)[C@H]2O)[C@](C)(O)C[C@@H](C)/C(=N\OCOCCOC)[C@H](C)[C@@H](O)[C@]1(C)O (some centres undefined)	75.3% (inactive)	93.9%	0.893 (inactive)	1	9320	10400	
OC[C@@H]1NC[C@@H](O)[C@H](O)[C@H]1O							7.48 [at 306.4 µM] (inactive)
COc1cc2c(cc1OC)-c1[nH]nc(Nc3cccc(F)c3)c1C2	37% (inactive)	81.5%	1.05 (inactive)	1.72	1160	1100	
CCCCCCOC(=O)C1(O)CC2OC1(C)n1c3ccccc3c3c4c(c5c6ccccc6n2c5c31)C(=O)NC4 (centres undefined)							4.72 [at 9.3 µM] (inactive)
C[C@H]1[C@H](C)CC[C@]2(C(=O)O[C@@H]3O[C@H](COC4O[C@H](CO)[C@@H](OC5O[C@@H](C)[C@H](O)[C@@H](O)[C@H]5O)[C@H](O)[C@H]4O)[C@@H](O)[C@H](O)[C@H]3O)CC[C@]3(C)C(=CC[C@@H]4[C@@]5(C)C[C@@H](O)[C@H](O)[C@@](C)(CO)C5CC[C@]43C)[C@H]12 (some centres undefined)	109% (inactive)	74.2%	0.957 (inactive)	0.577	8940	9340	
CC(C)(CO)C(O)C(=O)NCCC(=O)O (centres undefined)	190% (inactive)	105%	0.839 (inactive)	0.783	8190	9770	
Nc1ncnc2c1ncn2C1O[C@H](CO)[C@@H](O)[C@@H]1O (some centres undefined)	68.6% (inactive)	95.5%	0.85 (inactive)	1.24	7580	8920	
CCC(=O)O[C@H]1CCC2C3CCc4cc(O)ccc4C3CC[C@@]21C (some centres undefined)	105% (inactive) and 44.5% (inactive)	66.4% and 92.8%	0.912 (inactive)	2.49	10500	11500	
CCCCCCCCCCCCCCCCCCOC[C@@H](COP(=O)([O-])OCC[N+](C)(C)C)OC							5.31 (inactive)
CCCCC(C)(C)[C@@H](O)/C=C/[C@H]1[C@H](C/C=C\CCCC(=O)O)C(=O)C[C@@H]1O							4.79 (inactive)
CCCCCCCCCCCC[C@H](O)C(=O)O							5.23 (inactive)
CC(=O)N[C@@H]1[C@@H](O[C@H](C)C(=O)O)[C@H](O)[C@@H](CO)O[C@@H]1O	112% (inactive)	105%	0.861 (inactive)	1.06	8610	10000	
